The panel holds about 83,000 compounds, 20% with a hit somewhere; the sample as a whole holds those more often.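 Testing used 96-well plates and a 48-hour single-concentration exposure. Example: -40 means 40% of the starting cells died.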 Values without a mark were called inactive. Active and inactive are the calls of the source. Rule for the calls: active = growth percent below 10; inactive = the rest.
Columns and labels:
Assay in all cases: NCI-60 one-dose screen, 48 h (100 = growth as untreated, 0 = no growth, -100 = all killed)
Conditions in all cases: 10 µM unless noted
[1] = test system: RPMI-8226 leukemia
[2] = test system: OVCAR-8 ovarian
[3] = test system: OVCAR-5 ovarian
[4] = test system: OVCAR-4 ovarian
[5] = test system: SK-OV-3 ovarian
[6] = test system: IGROV1 ovarian
[7] = test system: OVCAR-3 ovarian
[8] = test system: HS 578T breast
[9] = test system: NCI/ADR-RES ovarian
[10] = test system: T-47D breast

SMILES | growth [1] | growth [2] | growth [3] | growth [4] | growth [5] | growth [6] | growth [7] | growth [8] | growth [9] | growth [10]
COc1ccc(CCN2CCCN3C2=Nc2ccccc2S3(=O)=O)cc1 | 29.9% | 36.2% | 43.4% | 54.1% | 48.6% | 50.8% | 6.69% (active) | 39.5% | 15.8% | 44.7%
CC(c1cc(Cl)ccc1O)c1cc(Cl)ccc1O | 20.9% | 46.5% | 70.7% | 39.3% | 27.3% | -7.07% (active) | 28.2% | 10.6% | -1.24% (active) | 89.9%
COc1cc2c(cc1OC)C1CCN3C(=O)CCC3N1CC2 (stereo not given) | 102% | 113% | 109% | 116% | 112% | 125% | 113% | 97.9% | 99.6% | 105%
COc1cc2c(c(OC)c1OC)-c1ccc(NN(C(=O)c3ccccc3)C(=O)c3ccccc3)c(=O)cc1[C@@H](NC(C)=O)CC2 (tested in a mixture with another compound) | 66.6% | 47.1% | 68% | 63.4% | 20.8% | 12.3% | 2.09% (active) | -6.83% (active) | 74% | 41.7%
N#Cc1c2ccccc2c2n1-c1ccccc1OC(c1ccccc1)C2=O (stereo not given) | 18.1% | 11.6% | 56.1% | 14.6% | 65.4% | 43% | 41.1% | 40.1% | 14% | 23.2%
CC[N+](C)(CC)CCCC(C)Nc1ccnc2cc(Cl)ccc12 (stereo not given) | 106% | 100% | 119% | 112% | 111% | 110% | 101% | 104% | 112% | 101%
CCC(C)CC(C)C(=O)c1c(O)ccn(OC)c1=O (stereo not given) | 69.3% | 66.3% | 86.8% | 44.9% | 86.7% | 65% | 47.1% | 93.2% | 57.1% | 82.9%
CCN1C2=C(SC(=S)C1=C1SC(C(=O)OC)=C(C(=O)OC)S1)SC(=Nc1ccc(OC)cc1)C2=O | -13.4% (active) | -21.7% (active) | -24.6% (active) | 5.88% (active) | 61% | -58.3% (active) | -61% (active) | 26.2% | -12.2% (active) | 12.7%
Cc1c(N(C)CS(=O)(=O)O)c(=O)n(-c2ccccc2)n1C | 99.2% | 109% | 106% | 116% | 104% | 103% | 118% | 125% | 109% | 107%
CC(C)c1ccc(C(=O)Nc2sc3c(CN(C)C)c(O)ccc3c2C(N)=O)cc1 | -31.8% (active) | 51.5% | 59.4% | 48.5% | 70.6% | 27.3% | 62.7% | 69.1% | 51.6% | 54.2%
COc1cc(Oc2cc(-c3cccnc3)ccc2NC(=O)Nc2ccc(F)cc2F)cc(OC)c1OC | 93.6% | 92.8% | 117% | 113% | 89.1% | 116% | 102% | 99.9% | 95.2% | 71.5%
O=c1cc(-c2cccnc2)oc2c1ccc1ccccc12 | 80.2% | 87% | 76.2% | 89.3% | 106% | 84.8% | 76.5% | 66.5% | 75.3% | 81.6%
COc1ccc(C2CC(c3ccc(OC)c(OC)c3)=NN2C(=O)c2cc(OC)c(OC)c(OC)c2)c(OC)c1 (stereo not given) | 92.4% | 91.2% | 93% | 74.7% | 65.6% | 61.6% | 52.9% | 49.6% | 53.2% | 82%
CC(CCC(=O)O)(NC(=O)c1ccc([N+](=O)[O-])cc1)C(=O)O (stereo not given) | 116% | 102% | 118% | 111% | 96% | 115% | 108% | 105% | 108% | 93.7%

From PubChem BioAssay (NCI)
